# Source: the supplement of paper PMC8728848
# About 410 targets per protein were measured; listed, in parts, are those with the strongest signals and a random draw of the rest.
# B1: CD34 (Homo sapiens), P28906 (protein)
# chain: MGSSHHHHHHSSGLVPRGSHMSTSLATSPTKPYTSSSPILSDIKAEIKCSGIREVKLTQGICLEQNKTSSCAEFKKDRGEGLARVLCGEEQADADAGAQVCSLLLAQSEVRPQCLLLVLANRTEISSKLQLMKKHQSDLKKLGILDFTEQDVASHQSYSQKT
# How the values were obtained:
# Test in all cases: glycan array binding signal (z-score within array); higher = stronger binding
# Conditions in all cases: glycan notation: IUPAC condensed, linker removed
# [1] = molecular target: Fuc(a1-2)Gal(b1-4)Fuc(a1-3)]GlcNAc(b1-2)Man(a1-3)[Fuc(a1-2)Gal(b1-4)[Fuc(a1-3)]GlcNAc(b1-2)Man(a1-6)]Man(b1-4)GlcNAc(b1-4)GlcNAc
# Procedure, shortened: (§1)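 Glycan array data came from 3228 arrays in the Consortium for Functional Glycomics database, and only arrays with an available protein sequence were kept. Glycan names were put into IUPAC-condensed notation, and columns mapping to the same glycan were averaged. The binding signal is a within-array Z-score, averaged across arrays of one protein sequence run at different concentrations or buffers and across linkers. A negative Z-score can be read as non-binding.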
# Fuc(a1-2)Gal(b1-4)GlcNAc = molecular target: Fuc(a1-2)Gal(b1-4)GlcNAc
# Procedure, shortened: as §1
# [2] = molecular target: Fuc(a1-2)Gal(b1-4)[Fuc(a1-3)]GlcNAc(b1-2)[Fuc(a1-2)Gal(b1-4)[Fuc(a1-3)]GlcNAc(b1-4)]Man(a1-3)[Fuc(a1-2)Gal(b1-4)[Fuc(a1-3)]GlcNAc(b1-2)Man(a1-6)]Man(b1-4)GlcNAc(b1-4)GlcNAc
# Procedure, shortened: as §1
# Fuc(a1-2)Gal6S(b1-4)Glc = molecular target: Fuc(a1-2)Gal6S(b1-4)Glc
# Procedure, shortened: as §1
# [3] = molecular target: Fuc(a1-2)[GalNAc(a1-3)]Gal(b1-3)GlcNAc(b1-3)GalNAc
# Procedure, shortened: as §1
# [4] = molecular target: Fuc(a1-2)[GalNAc(b1-3)]Gal
# Procedure, shortened: as §1
# [5] = molecular target: Fuc(a1-3)[Gal(b1-4)]GlcNAc(b1-6)GalNAc
# Procedure, shortened: as §1
# Fuc(a1-4)GlcNAc = molecular target: Fuc(a1-4)GlcNAc
# Procedure, shortened: as §1
# Gal(a1-2)Gal = molecular target: Gal(a1-2)Gal
# Procedure, shortened: as §1
# Gal(a1-3)Gal = molecular target: Gal(a1-3)Gal
# Procedure, shortened: as §1
# Gal(a1-3)Gal(b1-3)GlcNAc = molecular target: Gal(a1-3)Gal(b1-3)GlcNAc
# Procedure, shortened: as §1
# [6] = molecular target: Gal(a1-3)Gal(b1-3)GlcNAc(b1-2)Man
# Procedure, shortened: as §1
# [7] = molecular target: Gal(a1-3)Gal(b1-4)GlcNAc(b1-2)Man
# Procedure, shortened: as §1
# [8] = molecular target: Gal(a1-4)Gal(b1-4)GlcNAc(b1-3)Gal(b1-4)Glc
# Procedure, shortened: as §1
# Gal(b1-3)GalNAc(b1-3)Gal = molecular target: Gal(b1-3)GalNAc(b1-3)Gal
# Procedure, shortened: as §1
# [9] = molecular target: Gal(b1-3)GalNAc(b1-4)Gal(b1-4)Glc
# Procedure, shortened: as §1
# [10] = molecular target: Gal(b1-3)GlcNAc(b1-3)Gal(b1-4)GlcNAc
# Procedure, shortened: as §1
# [11] = molecular target: Gal(b1-4)GlcNAc(b1-2)Man(a1-3)[Gal(b1-4)GlcNAc(b1-2)Man(a1-6)][GlcNAc(b1-4)]Man(b1-4)GlcNAc(b1-4)[Fuc(a1-6)]GlcNAc
# Procedure, shortened: as §1
# [12] = molecular target: Gal(b1-4)GlcNAc(b1-2)Man(a1-3)[Man(a1-6)]Man(b1-4)GlcNAc(b1-4)GlcNAc
# Procedure, shortened: as §1
# [13] = molecular target: Gal(b1-4)GlcNAc(b1-3)Gal(b1-4)GlcNAc(b1-2)[Gal(b1-4)GlcNAc(b1-3)Gal(b1-4)GlcNAc(b1-6)]Man(a1-6)[Gal(b1-4)GlcNAc(b1-3)Gal(b1-4)GlcNAc(b1-2)Man(a1-3)]Man(b1-4)GlcNAc(b1-4)GlcNAc
# Procedure, shortened: as §1
# [14] = molecular target: Gal(b1-4)GlcNAc(b1-3)Gal(b1-4)GlcNAc(b1-3)GalNAc
# Procedure, shortened: as §1
# Gal3S(b1-4)Glc = molecular target: Gal3S(b1-4)Glc
# Procedure, shortened: as §1
# Gal6S(b1-4)Glc = molecular target: Gal6S(b1-4)Glc
# Procedure, shortened: as §1
# GalNAc(b1-3)Gal = molecular target: GalNAc(b1-3)Gal
# Procedure, shortened: as §1
# [15] = molecular target: GalNAc(b1-3)Gal(a1-6)Gal(b1-4)Glc
# Procedure, shortened: as §1
# [16] = molecular target: GalNAc3S(b1-4)[Fuc(a1-3)]GlcNAc
# Procedure, shortened: as §1
# Glc(b1-6)Glc = molecular target: Glc(b1-6)Glc
# Procedure, shortened: as §1
# [17] = molecular target: GlcA3S(b1-3)Gal(b1-4)GlcNAc(b1-3)Gal(b1-4)Glc
# Procedure, shortened: as §1
# [18] = molecular target: GlcNAc(b1-2)[GlcNAc(b1-4)]Man(a1-3)[GlcNAc(b1-4)][GlcNAc(b1-2)Man(a1-6)]Man(b1-4)GlcNAc(b1-4)GlcNAc
# Procedure, shortened: as §1
# [19] = molecular target: GlcNAc(b1-2)[GlcNAc(b1-6)]Man(a1-6)[GlcNAc(b1-4)][GlcNAc(b1-2)Man(a1-3)]Man(b1-4)GlcNAc(b1-4)GlcNAc
# Procedure, shortened: as §1
# [20] = molecular target: GlcNAc(b1-3)Gal(b1-4)GlcNAc(b1-2)[GlcNAc(b1-3)Gal(b1-4)GlcNAc(b1-6)]Man(a1-6)[GlcNAc(b1-3)Gal(b1-4)GlcNAc(b1-2)Man(a1-3)]Man(b1-4)GlcNAc(b1-4)GlcNAc
# Procedure, shortened: as §1
# [21] = molecular target: GlcNAc(b1-3)Gal(b1-4)GlcNAc(b1-3)Gal(b1-4)GlcNAc
# Procedure, shortened: as §1
# [22] = molecular target: GlcNAc(b1-4)GlcNAc(b1-4)GlcNAc(b1-4)GlcNAc(b1-4)GlcNAc
# Procedure, shortened: as §1
# Kdn(a2-6)Gal(b1-4)GlcNAc = molecular target: Kdn(a2-6)Gal(b1-4)GlcNAc
# Procedure, shortened: as §1
# [23] = molecular target: Man(a1-2)Man(a1-3)[Man(a1-6)]Man(a1-6)[Man(a1-2)Man(a1-3)]Man(b1-4)GlcNAc(b1-4)GlcNAc
# Procedure, shortened: as §1
# MurNAc(b1-4)GlcNAc = molecular target: MurNAc(b1-4)GlcNAc
# Procedure, shortened: as §1
# [24] = molecular target: Neu5Ac(a2-3)Gal(b1-3)GalNAc(b1-4)[Neu5Ac(a2-3)]Gal(b1-4)Glc
# Procedure, shortened: as §1
# [25] = molecular target: Neu5Ac(a2-3)Gal(b1-3)GlcNAc(b1-2)Man(a1-3)[Neu5Ac(a2-3)Gal(b1-3)GlcNAc(b1-2)Man(a1-6)]Man(b1-4)GlcNAc(b1-4)GlcNAc
# Procedure, shortened: as §1
# [26] = molecular target: Neu5Ac(a2-3)Gal(b1-3)GlcNAc6S
# Procedure, shortened: as §1
# [27] = molecular target: Neu5Ac(a2-3)Gal(b1-3)[Fuc(a1-4)]GlcNAc(b1-3)Gal(b1-3)[Fuc(a1-4)]GlcNAc
# Procedure, shortened: as §1
# [28] = molecular target: Neu5Ac(a2-3)Gal(b1-3)[Fuc(a1-4)]GlcNAc(b1-3)Gal(b1-4)[Fuc(a1-3)]GlcNAc
# Procedure, shortened: as §1
# [29] = molecular target: Neu5Ac(a2-3)Gal(b1-4)GlcNAc(b1-2)Man
# Procedure, shortened: as §1
# [30] = molecular target: Neu5Ac(a2-3)Gal(b1-4)GlcNAc(b1-3)Gal(b1-3)GlcNAc
# Procedure, shortened: as §1
# [31] = molecular target: Neu5Ac(a2-3)Gal(b1-4)GlcNAc6S
# Procedure, shortened: as §1
# [32] = molecular target: Neu5Ac(a2-3)Gal(b1-4)[Fuc(a1-3)]GlcNAc
# Procedure, shortened: as §1
# [33] = molecular target: Neu5Ac(a2-3)[Neu5Ac(a2-6)]GalNAc
# Procedure, shortened: as §1
# [34] = molecular target: Neu5Ac(a2-6)Gal(b1-4)GlcNAc(b1-2)Man(a1-6)[Gal(b1-4)GlcNAc(b1-2)Man(a1-3)]Man(b1-4)GlcNAc(b1-4)GlcNAc
# Procedure, shortened: as §1
# [35] = molecular target: Neu5Ac(a2-6)Gal(b1-4)GlcNAc(b1-3)Gal(b1-4)GlcNAc(b1-2)Man(a1-3)[Neu5Ac(a2-6)Gal(b1-4)GlcNAc(b1-3)Gal(b1-4)GlcNAc(b1-2)Man(a1-6)]GalNAc
# Procedure, shortened: as §1
# [36] = molecular target: Neu5Ac(a2-6)Gal(b1-4)GlcNAc(b1-3)Gal(b1-4)GlcNAc(b1-3)GalNAc
# Procedure, shortened: as §1
# [37] = molecular target: Neu5Ac(a2-6)GalNAc(b1-4)GlcNAc6S
# Procedure, shortened: as §1
# [38] = molecular target: Neu5Ac(a2-8)Neu5Ac(a2-3)[Gal(b1-3)GalNAc(b1-4)]Gal(b1-4)Glc
# Procedure, shortened: as §1
# [39] = molecular target: Neu5Gc(a2-3)Gal(b1-3)[Fuc(a1-4)]GlcNAc
# Procedure, shortened: as §1
# [40] = molecular target: Neu5Gc(a2-3)Gal(b1-4)[Fuc(a1-3)]GlcNAc
# Procedure, shortened: as §1
# [41] = molecular target: Neu5Gc(b2-6)Gal(b1-4)GlcNAc
# Procedure, shortened: as §1
binder,measurement,setting,value
B1,glycan array binding signal (z-score),[1],1.89
same,glycan array binding signal (z-score),Fuc(a1-2)Gal(b1-4)GlcNAc,0.713
same,glycan array binding signal (z-score),[2],1.72
same,glycan array binding signal (z-score),Fuc(a1-2)Gal6S(b1-4)Glc,0.088
same,glycan array binding signal (z-score),[3],1.77
same,glycan array binding signal (z-score),[4],-0.335
same,glycan array binding signal (z-score),[5],-0.245
same,glycan array binding signal (z-score),Fuc(a1-4)GlcNAc,0.624
same,glycan array binding signal (z-score),Gal(a1-2)Gal,-0.315
same,glycan array binding signal (z-score),Gal(a1-3)Gal,0.754
same,glycan array binding signal (z-score),Gal(a1-3)Gal(b1-3)GlcNAc,0.398
same,glycan array binding signal (z-score),[6],0.084
same,glycan array binding signal (z-score),[7],-1.01
same,glycan array binding signal (z-score),[8],-0.647
same,glycan array binding signal (z-score),Gal(b1-3)GalNAc(b1-3)Gal,-0.13
same,glycan array binding signal (z-score),[9],0.08
same,glycan array binding signal (z-score),[10],-0.549
same,glycan array binding signal (z-score),[11],-0.754
same,glycan array binding signal (z-score),[12],-0.73
same,glycan array binding signal (z-score),[13],2.58
same,glycan array binding signal (z-score),[14],1.97
same,glycan array binding signal (z-score),Gal3S(b1-4)Glc,1.83
same,glycan array binding signal (z-score),Gal6S(b1-4)Glc,-0.308
same,glycan array binding signal (z-score),GalNAc(b1-3)Gal,1.82
same,glycan array binding signal (z-score),[15],-1.07
same,glycan array binding signal (z-score),[16],0.211
same,glycan array binding signal (z-score),Glc(b1-6)Glc,-1.19
same,glycan array binding signal (z-score),[17],-0.551
same,glycan array binding signal (z-score),[18],-0.524
same,glycan array binding signal (z-score),[19],-0.731
same,glycan array binding signal (z-score),[20],-0.175
same,glycan array binding signal (z-score),[21],-0.666
same,glycan array binding signal (z-score),[22],0.087
same,glycan array binding signal (z-score),Kdn(a2-6)Gal(b1-4)GlcNAc,-0.352
same,glycan array binding signal (z-score),[23],-0.726
same,glycan array binding signal (z-score),MurNAc(b1-4)GlcNAc,1.79
same,glycan array binding signal (z-score),[24],2.63
same,glycan array binding signal (z-score),[25],2.09
same,glycan array binding signal (z-score),[26],0.142
same,glycan array binding signal (z-score),[27],1.31
same,glycan array binding signal (z-score),[28],-0.478
same,glycan array binding signal (z-score),[29],1.1
same,glycan array binding signal (z-score),[30],-0.171
same,glycan array binding signal (z-score),[31],-0.319
same,glycan array binding signal (z-score),[32],-0.826
same,glycan array binding signal (z-score),[33],-0.204
same,glycan array binding signal (z-score),[34],-0.644
same,glycan array binding signal (z-score),[35],0.167
same,glycan array binding signal (z-score),[36],0.803
same,glycan array binding signal (z-score),[37],0.66
same,glycan array binding signal (z-score),[38],-0.858
same,glycan array binding signal (z-score),[39],0.294
same,glycan array binding signal (z-score),[40],1.71
same,glycan array binding signal (z-score),[41],-0.479
